According to PubChem BioAssay:
Measured potencies and affinities stand elsewhere. Active and inactive are the calls of the source. How the calls were made is not given here.

target: Plasmodium falciparum protein kinase 6 (PK6, PF3D7_1337100) (UniProt Q8IDW1); test: PfPK6 kinase inhibitors, biochemical, TCAMS library (AID 1159586); conditions: recombinant PfPK6, Kinase-Glo ATP depletion luminescence
Sequence (Q8IDW1 1-305): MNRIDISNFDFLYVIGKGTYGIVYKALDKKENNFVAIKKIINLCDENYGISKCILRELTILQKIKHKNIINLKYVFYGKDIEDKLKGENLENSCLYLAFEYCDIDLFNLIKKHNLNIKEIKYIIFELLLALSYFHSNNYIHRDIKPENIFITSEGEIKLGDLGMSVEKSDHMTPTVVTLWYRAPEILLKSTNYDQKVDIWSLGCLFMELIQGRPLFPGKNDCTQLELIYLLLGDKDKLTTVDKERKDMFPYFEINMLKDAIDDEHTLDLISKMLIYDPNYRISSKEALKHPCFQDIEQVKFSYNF

outcome, inactive:
COc1ccc(Cc2cnc(N)nc2N)cc1OCCCOc1ccccc1
CCOC(=O)c1c(-c2ccccc2)c(C(=O)OCC)n2ccccc12
Cc1cc(=O)c(-c2ccc(S(=O)(=O)c3ccc(Cl)cc3)cc2)c(C)[nH]1
Cc1[nH]c(C)c(-c2ccc(Oc3ccc(Cl)cc3)c(Cl)c2)c(=O)c1Br
COc1ccc2c(CNCCCCCCNCc3c(OC)ccc4cc(OC)ccc34)c(OC)ccc2c1
Cc1cc2c3c(N)nc(N)nc3ccc2n1C
COc1ccc(Cc2cnc3nc(N)nc(N)c3c2C)cc1OC
Nc1nc(N)c2c(Oc3ccc(Cl)c(Cl)c3)cccc2n1
CCCCCCCN(Cc1ccc(OC(C)(C)C(=O)OCC)cc1)C(=O)Cc1ccc(F)cc1F
Oc1c(CNC2CCCCC2)cc(Cl)c2ccccc12
COc1ccc2c(c1CNCCCCCCNCc1c(OC)ccc3c1CCCC3)CCCC2
COc1cc(Cc2cnc(N)nc2N)cc(OCCCCCCC(=O)O)c1OC
CCCCNCCOc1ccc(-c2nc(-c3ccccc3)c(-c3ccccc3)[nH]2)cc1
Nc1nc(N)c2c(Sc3ccc(F)cc3)cccc2n1
Cc1[nH]c(C)c(-c2ccc(Oc3ccc(F)cc3)cc2)c(=O)c1Br
Cc1[nH]c(C)c(-c2ccc(-c3ccc(F)cc3)cc2)c(=O)c1Cl
Cc1[nH]c(C)c(-c2ccc(Oc3cccc(OC(F)(F)F)c3)cc2)c(=O)c1Cl
CC1CN=C(c2ccc(NC(=O)Nc3ccc(C4=NCC(C)N4)cc3)cc2)N1 (centres undefined)
CCCCC#Cc1cnc2nc(N)[nH]c(=O)c2n1
COc1cc(Cc2cnc(N)nc2N)cc(OCCCS(=O)(=O)O)c1OC
CCCOc1ccc(CNCCCCCCNCc2ccc(OCCC)c3ccccc23)c2ccccc12
NC(N)=NC(=O)Nc1ccc(Cl)c(C(F)(F)F)c1
CCOC(=O)c1nc2ccc(SC3CCCCC3)cn2c1Br
CC(C)C(=O)Nc1c(F)cc(F)cc1CCc1ccc(O)cc1
CC(CN=C(N)c1cccc(C(N)=NCC(C)Oc2cccc(C3CCCCC3)c2)n1)Oc1cccc(C2CCCCC2)c1 (centres undefined)
CCNC(=NCc1ccccc1)NCCCCCCNC(=NCc1ccccc1)NCC
COc1ccc(OC)c(CC2c3ccc(Br)c(O)c3CCN2C)c1 (centres undefined)
CCc1ccc(Cc2cnc3nc(N)nc(N)c3c2C)cc1CC
COc1cc2c(cc1OC)C(C)(C)CN1Cc3c(c(CO)c(OC)c(OC)c3OC)CC21 (centres undefined)
Cc1c(Cc2ccc(C(C)C)cc2)cnc2nc(N)nc(N)c12
COc1ccc2c(OC)cccc2c1CNCCCCCCNCc1c(OC)ccc2c(OC)cccc12
CCCc1cc(Cc2cnc(N)nc2N)cc2c1OC(C)(C)C2
CCOc1cc(Cc2cnc(N)nc2N)ccc1OC
CCC1=C(C[C@H]2NCCc3cc(OC)c(OC)cc32)C[C@H]2c3cc(OC)c(OC)cc3CCN2C1
CCOc1cc2ncnc(Nc3ccc(OCc4ccccc4OC)c(OC)c3)c2cc1OCC
Cc1[nH]c(C)c(-c2ccc(Oc3ccc(Cl)cc3)cc2)c(=O)c1C
CN(Cc1cnc2nc(N)nc(N)c2n1)c1ccc(C(=O)N[C@H](CCC(=O)OC(C)(C)C)C(=O)N[C@@H](CCC(=O)OC(C)(C)C)C(=O)OC(C)(C)C)cc1
CCCCNCc1ccc(OCc2cccc(COc3ccc(CNCCCC)cc3I)c2)c(I)c1
CC(C)(C)c1ccc(-c2nnc(N)nc2N)cc1
